Hit rate of the full screen: of about 31,000 sequences, about 1,400 (4.5%) were called active.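 Rule for the calls: active = median seed-adjusted z-score above 1 or below -1; inactive = the rest.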 The sample as a whole holds a higher share of actives than the screen did.

The nature of this experiment: Novel Modifiers of Survival Motor Neuron (SMN) Protein: Gene Identification via Genome-wide siRNA Screen.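 Note: luminescence tracks full-length SMN protein made from the SMN2 reporter.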 To be noted: HEK293T SMN2-luciferase reporter, siRNA knockdown, 72 h; actives lie on both sides. Summed up: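 HEK293T cells stably carrying an SMN2 promoter/splicing cassette–luciferase reporter were reverse-transfected with 1 pmol siRNA per well (druggable-genome library, 3 siRNAs per gene) and grown 72 h at 37 °C. Luminescence, normalized to negative-control siRNA and log10-transformed, was scored as MAD.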
On the technique in general: A reporter such as luciferase makes a cellular process visible.
Regarding AGAAGAUCGGAAUUCUUUATT against RGPD5, the median seed-adjusted z-score is -0.0931 (inactive).

For the sequence UCACGCUCCUGGACCAUUUTT against SLC6A3, the median seed-adjusted z-score was 0.457 (inactive).

For CAUGAACCCAGUGAAGAUATT against IRF6, the median seed-adjusted z-score is -1.79 (active).

With GGACAACUAUGGUAAGAAATT against TCF7L1, the median seed-adjusted z-score was -0.251 (inactive).

Take GACUAAUGGAUGAAGCUAATT against PBK: the median seed-adjusted z-score is -0.311 (inactive).

Regarding GGAAGGCUCCAAACGGAAATT against PBRM1, the median seed-adjusted z-score was -0.118 (inactive).

Regarding GCAGUAAUGUUGAUAUAGATT against VDAC3, the median seed-adjusted z-score was 0.646 (inactive).

Regarding AAAUCUCAAUGGUCGCUAUTT against FCN3, the median seed-adjusted z-score was -0.112 (inactive).

In the case of GAAUUGGAAGAAGAUAUCATT against RHOBTB3, the median seed-adjusted z-score is 0.256 (inactive).

On to CCACCACAGAUUUUCCUAUTT against CD300A, for which the median seed-adjusted z-score is -0.414 (inactive).

In the case of GCAGAAUUCUGACGAUGAUTT against LEO1, the median seed-adjusted z-score was 1.2 (active).

With CGGUCCAAAUUGAAAGCGATT against STX1B, the median seed-adjusted z-score is 0.229 (inactive).

With CCACGAACAAUAAUCCCAATT against KCNA3, the median seed-adjusted z-score was 0.213 (inactive).

Turning to CAGCAACCAUGGAAAUCGATT against MYST4, the median seed-adjusted z-score is 0.138 (inactive).

Consider GGAUCGGGUGUAUCAACAATT against SRP54, for which the median seed-adjusted z-score was 0.203 (inactive).

Consider CGAAAUACGUGGAACUCAUTT against ACE, for which the median seed-adjusted z-score is 0.0874 (inactive).

Turning to GUAGGACUCUCAUUCGGGATT against CCND1, the median seed-adjusted z-score was -0.912 (inactive).

For the sequence GUCCGGUGUUUGAACCUGATT against ABHD2, the median seed-adjusted z-score is -1.21 (active).

With GAGUGAAGUAUAAUCCAUATT against TPH1, the median seed-adjusted z-score is -0.055 (inactive).

As to CCAAAAUGUUUCAUCCAAATT against UBE2B, the median seed-adjusted z-score is 0.333 (inactive).

With CCUUAAUCCUUUGUUAACATT against KPNA6, the median seed-adjusted z-score was -1.54 (active).

Take GAAAUUUGCGUGUGGAGUATT against TP53: the median seed-adjusted z-score was 0.214 (inactive).

Regarding GAUCGGCACUUACACCUGUTT against OPHN1, the median seed-adjusted z-score was 0.692 (inactive).

GGAGAGAGGUCCAGUCUGATT against BIRC7: the median seed-adjusted z-score is -1.44 (active).

In the case of ACAAAAUUGCUACAUCAAATT against ECHDC1, the median seed-adjusted z-score was 0.554 (inactive).

Regarding AGAUUACGUUGAAGAACGATT against GNGT1, the median seed-adjusted z-score was -0.0382 (inactive).

Take CACUUAUACUAAGCACCAATT against CCNB1: the median seed-adjusted z-score is 0.163 (inactive).

Turning to CACCGUGUUUGACAACUAUTT against RAC2, the median seed-adjusted z-score is -0.596 (inactive).

For GGUGAAUCAUUUGAACUGATT against RCL1, the median seed-adjusted z-score was 0.0807 (inactive).

In the case of AGAUCUACAUCGUGAUGAATT against CDC2L1, the median seed-adjusted z-score was -1.14 (active).

Take CGCUGACCCUGGAGAUGUATT against CALY: the median seed-adjusted z-score was 0.216 (inactive).

On to ACAACCCUCUUAAAACUAATT against IGF2, for which the median seed-adjusted z-score is -0.0306 (inactive).

CAGUGGAUAUAUCCAGUCATT against RAB20: the median seed-adjusted z-score is -0.334 (inactive).

For GGAGGAGCCUAAGAUGUCATT against ZNF442, the median seed-adjusted z-score is 1.06 (active).

For GUCUGUCGCUACUACAAUATT against SLCO2B1, the median seed-adjusted z-score was 0.289 (inactive).

As to CGGUGCUGUUCGUCGUCUATT against GJD3, the median seed-adjusted z-score is -0.251 (inactive).

As for GCAAAGAUAGAAGAAGAUATT against DDI2, the median seed-adjusted z-score was 1.27 (active).

Consider AUACAUCAAAGAUUAGUAATT against NTS, for which the median seed-adjusted z-score was 0.518 (inactive).

GAGUUAAGUGAUAAGUAUATT against ZNF639: the median seed-adjusted z-score is 0.182 (inactive).

On to CCAAAACAGUGGAGAGAGATT against BIN3, for which the median seed-adjusted z-score is 0.16 (inactive).

Turning to GCAGCUAUCUCUGUACAGATT against MAPK8IP3, the median seed-adjusted z-score is 0.734 (inactive).

Take AGAGGUACGUCUACAGUAUTT against F2R: the median seed-adjusted z-score was -0.392 (inactive).

For the sequence GGAUGGUCUUUUAGUAAGATT against CBR4, the median seed-adjusted z-score is -0.66 (inactive).

With CAAGGAGCAGGGAUAUGAATT against ADAP2, the median seed-adjusted z-score is -1.1 (active).

Consider CAAUGUUCCUCUACCUCUATT against MAL2, for which the median seed-adjusted z-score is -0.604 (inactive).

With GCUCAGAUAAAGUACAGAATT against GGCX, the median seed-adjusted z-score is -0.362 (inactive).

In the case of CAACGGUAAUUAUCAGUCATT against FABP7, the median seed-adjusted z-score is 0.562 (inactive).

Regarding GGGUUGUUUCAAUCUAACATT against HDAC2, the median seed-adjusted z-score was -1.27 (active).

Turning to GGCUCAACGUAUAAGCGAATT against PIP5K1B, the median seed-adjusted z-score is 0.0917 (inactive).

For the sequence CAAUGAAGACUGAUGUAUUTT against SLC9A2, the median seed-adjusted z-score is -1.02 (active).

As to CCUCAAAUGCAGUAUUUUUTT against HMOX1, the median seed-adjusted z-score is 0.45 (inactive).

With GCAUGAACCAGUUAUCACATT against SCYL2, the median seed-adjusted z-score is -0.0652 (inactive).

With GCCUGAACCGAGUAGAAGATT against KCNQ1, the median seed-adjusted z-score was -0.0525 (inactive).

Consider GGAUGAUAUGGGACCAUAATT against PTPRZ1, for which the median seed-adjusted z-score was 1.73 (active).

Consider GGAAGAAGGUAUUCCGUAUTT against CHD5, for which the median seed-adjusted z-score is -0.195 (inactive).

With GGCAAUGCUUUACUAUGAATT against ABCG8, the median seed-adjusted z-score is -0.0233 (inactive).

Turning to CCUGCGUCUCUACAACUAUTT against AURKB, the median seed-adjusted z-score is 0.0901 (inactive).

As to CGUUGUUUUUGAGCACGUUTT against LMBR1, the median seed-adjusted z-score is 0.236 (inactive).

For the sequence CAACAAAAGUUUCAUGCUATT against STK35, the median seed-adjusted z-score was 0.519 (inactive).

For GCCUCCUUCUUUGACCGGATT against NACC1, the median seed-adjusted z-score was 1.59 (active).

On to GGUUUGGAGCGAGAGUGGATT against ASB10, for which the median seed-adjusted z-score was 0 (inactive).

As to GCACAAGGAGUGACCUUCUTT against GCHFR, the median seed-adjusted z-score was -0.559 (inactive).

For the sequence GCUCCGAAGUGGUGAUCAATT against CHRM1, the median seed-adjusted z-score is 1.1 (active).

For the sequence CAUCCAGCAUACAAAAGAATT against FCRL3, the median seed-adjusted z-score was -0.642 (inactive).

Take CGGUCAAUGUUCUAAAGAUTT against CACNG5: the median seed-adjusted z-score was -0.41 (inactive).

With GAAAUUCCACUGUAUCUAATT against COX7A2, the median seed-adjusted z-score is -0.0808 (inactive).

As for ACGCAACCCUCAACAGCUCTT against UTS2R, the median seed-adjusted z-score is 0.0819 (inactive).

Consider CCAAUAUUGUGGAUCCUUUTT against HTR4, for which the median seed-adjusted z-score is 0.444 (inactive).

GGAGCAUUCUCAUUCGAGATT against CSTF3: the median seed-adjusted z-score was 0.0879 (inactive).

In the case of GGCCUAUAAUGAAUACCCUTT against GLRA1, the median seed-adjusted z-score is 0 (inactive).

With GGAUUAUAGUGUCACCUAUTT against CPD, the median seed-adjusted z-score was -0.198 (inactive).

Regarding GGAGGGUCUUCAUCGCUGATT against POLR2C, the median seed-adjusted z-score is -2.95 (active).

On to GCGUGUUCCCAAUAGUGUATT against OGT, for which the median seed-adjusted z-score was 0.411 (inactive).

For GAUCAUGCGUAACUACAGUTT against JUP, the median seed-adjusted z-score is 0.15 (inactive).

Turning to GAGAUGAACGUGUAAAGAATT against CIR, the median seed-adjusted z-score was -0.197 (inactive).

On to CCCUCCAAAUAGCAAAUGUTT against PCOLCE2, for which the median seed-adjusted z-score was -1.15 (active).

On to GGCAUACAGUUCCGAGAAATT against AGL, for which the median seed-adjusted z-score is -0.385 (inactive).

In the case of GGCUUCUUCUCGUGCAUCATT against KCNK3, the median seed-adjusted z-score is 0 (inactive).

On to GCAGUUUCAGGGUAUGAAATT against LGMN, for which the median seed-adjusted z-score was 0.391 (inactive).

As for GAAUAGAGAUCAAAUUCCATT against CD163, the median seed-adjusted z-score was 0.021 (inactive).

For the sequence CUAGAUAUCGUGGACCUCATT against PYDC1, the median seed-adjusted z-score was -1.44 (active).

As to GCUUAAUGGUGUCCCGUAATT against PCCA, the median seed-adjusted z-score was 0 (inactive).

For the sequence ACUACCUUCUCAUCAAGGATT against CCL19, the median seed-adjusted z-score is 0.0364 (inactive).

GGGUCAUCCGAGAAAAGAATT against ADAMTS17: the median seed-adjusted z-score is 0.257 (inactive).

Turning to GGGUUGCUAGAAAAUCGUATT against USP37, the median seed-adjusted z-score was 0.0907 (inactive).

On to CAUACUCAUUCUUGCAAUATT against PHOSPHO2, for which the median seed-adjusted z-score was -0.247 (inactive).

Regarding ACUUUGUCCGUGUGUCUUATT against SLC30A3, the median seed-adjusted z-score is -1.26 (active).

GCACUGAUGACAACAACUATT against HTR1F: the median seed-adjusted z-score was -0.127 (inactive).

For the sequence GCAGAAACCCAGAUCGAGATT against PLAT, the median seed-adjusted z-score is 0.246 (inactive).

As to GGGAGUGACAUAUCCAAGATT against CCL26, the median seed-adjusted z-score is -0.01 (inactive).

On to CAACAAGCGUAAGACCAAATT against SYTL5, for which the median seed-adjusted z-score was 0.192 (inactive).

On to GCUUUGGAAGGGUUUGAUATT against DCT, for which the median seed-adjusted z-score is -0.184 (inactive).

As for GCCUGAAUGCAGCCCAGUUTT against SP2, the median seed-adjusted z-score is -0.617 (inactive).

Consider CCAAGGUACUAACAUGGGATT against AP3M1, for which the median seed-adjusted z-score is 0 (inactive).

GCUCAGCAUUGUCUGCAAATT against RNASE6: the median seed-adjusted z-score is 0.832 (inactive).

GGAUGACAUGUCUAGCAUUTT against NXF1: the median seed-adjusted z-score is -4.46 (active).

On to GUAUCAAUCUAGAGCACAATT against MYOZ2, for which the median seed-adjusted z-score was 0.315 (inactive).

Consider AGUUUGUCCUGAAGAAUUATT against PTPN23, for which the median seed-adjusted z-score is -0.0473 (inactive).

Regarding CAGAUAUUAUGAAGAAUUUTT against GALNS, the median seed-adjusted z-score is 0.0287 (inactive).

Consider CCUCAUGCCUUAAUGAUCATT against ZNF561, for which the median seed-adjusted z-score was -0.00904 (inactive).

In the case of GGUUGUAGAGUUGAAAGUUTT against UBE2O, the median seed-adjusted z-score is 0.125 (inactive).

Consider CAAUCCUGUAUCUACCGUATT against OVCH1, for which the median seed-adjusted z-score was 0.0211 (inactive).

Take CAUCAUUACGAUUAGCCUATT against ARFGAP3: the median seed-adjusted z-score was 0.00412 (inactive).

Regarding GGACUCUACCUGACAGAAATT against CAPN13, the median seed-adjusted z-score was 0.208 (inactive).

In the case of GGACAUCUGGGUGAAGUUUTT against SNRPF, the median seed-adjusted z-score is -2.66 (active).

Regarding CCACACCAUUAUGACCAUUTT against FUT1, the median seed-adjusted z-score is 0.000845 (inactive).

Turning to CCUUGUCUGUGCUCAAGUATT against USP35, the median seed-adjusted z-score is -0.219 (inactive).

In the case of GCUCAUCUGGAUAACCUGATT against ZNF513, the median seed-adjusted z-score was -0.0616 (inactive).

Source of the values: PubChem BioAssay AID1347426 (Functional Genomics Laboratory (NCATS/FGL), 2020).
